The source of these data is PubChem BioAssay.

Assay [1] can be described thus: reduced viability of SK-BR-3 breast cancer cells – cell-based, 24 h, human, pilot screen (AID 572).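 Further: compound exposure lasted between 18 and 24 h rather than exactly 24 h; 100% = carrier-treated control wells.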 As to conditions: SK-BR-3 viability, CellTiter-Glo luminescence, at 10 µM, stronger effect = lower value.
Assay [2] is described as follows: HUVEC growth inhibition – cell-based, human, primary screen (AID 575;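 active means viability at or below 30% in both replicate assays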;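 further: 100% = median of untreated cell wells with 0.1% DMSO on each plate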). The note with it: HUVEC proliferation, CellTiter-Glo luminescence, 72 h; at 10 µM; stronger effect = lower value.
Assay [3] can be described thus: H69AR cell proliferation blockers – human, duplicate replicates, primary screen (AID 580;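 active means viability at or under a set limit in both replicates, limit being median viability minus 3 SD, cut at about 48% in these data, passing the limit was not always enough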;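 further: 100% = mean luminescence of untreated wells and 0% = no signal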). As to conditions: H69AR lung tumor cells viability, ATP luminescence, 72 h; at 10 µM; stronger effect = lower value.
Assay [4] in a line: MRP1 drug-resistance reversers in H69AR cells – cell-based, doxorubicin co-treatment, pilot screen (AID 601;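 active means viability loss from added drug above about 55%, and viability with drug at most 40%, in both replicates, limit read from the data, passing the limit was not always enough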). The note with it: CellTiter-Glo, 72 h, at 10 µM; for differential viability (reversal): stronger effect = higher value.
Assay [5] can be described thus: yeast transport mutant growth inhibition pilot in 384-well plates, post-Golgi transport modulator project (AID 636; in the data active means inhibition above about 31%). As to conditions: absorbance 615 nm, about 18 h, stronger effect = higher value.
Assay [6] can be described thus: growth suppression of yeast trafficking mutant, preliminary HTS, modulators of trafficking downstream of Golgi apparatus project, 1536-format plate, OD 615 nm (AID 637; in the data active means inhibition above about 30%). The note with it: yeast transport mutant growth, absorbance 615 nm, 18 h; stronger effect = higher value.
The nature of assay [7]: S. cerevisiae growth inhibition in permissive medium (OD615), pilot counter-assay for S. cerevisiae lifespan shortening project, permissive growth control (AID 705;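 active means growth inhibition above 25% in both replicates, a cutoff set 3 SD above the mean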). The note with it: OD615, 24 h, at 10 µM, stronger effect = higher value.
Assay [8] is described as follows: S. cerevisiae growth inhibition in restrictive medium, OD615, pilot screen, restrictive growth control, yeast lifespan reduction project (AID 706;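 active means growth inhibition above a set limit, 3 SD over mean compound inhibition, in both replicates, cut at about 43% in these data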;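 further: modified DeaD lifespan yeast strain shifted to restrictive glucose medium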). As to conditions: OD615, 48 h, at 10 µM, stronger effect = higher value.
The nature of assay [9]: doxorubicin toxicity protection in MRP-1 cells – H69AR cells, CellTiter-Glo, duplicate, MRP-1 activator project, pilot screen (AID 807;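 active means viability increase at or above a cutoff of the median across tested compounds plus 3 SD, cut at about 8.5% in these data, passing the limit was not always enough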;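 further: compound pretreatment 18-22 h then 72 h combined with doxorubicin; 0% = doxorubicin alone and 100% = vehicle without doxorubicin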). The note with it: H69AR viability with doxorubicin, CellTiter-Glo luminescence; at 10 µM; stronger effect = higher value.
Assay [10] is described as follows: viability of HCT116 without oncogenic beta-catenin – human colon tumor cells, pilot screen (AID 823;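 active means cell viability at or below a set limit in both duplicate runs, the limit being the all-compound median minus 4 SD, cut at about 23% in these data, passing the limit was not always enough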;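 further: 0% = wells killed by 20 µM Hyamine and 100% = untreated DMSO cell wells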). As to conditions: HCT116 beta-catenin knockout viability, CellTiter-Glo, 60 h; at 10 µM; stronger effect = lower value.
The nature of assay [11]: viability of PTEN-null HCT116 cells – cell-based, HCT116 clonal line, CellTiter-Glo, pilot screen (AID 824;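 active means viability at or below 27.92% in each of two runs, the all-compound median minus 4 SD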;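 further: 0% = 20 µM Hyamine control and 100% = vehicle cell control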). As to conditions: HCT116 PTEN-deleted viability, 60 h, at 10 µM, stronger effect = lower value.
Assay [12] in a line: RAM pathway blockade in budding yeast – dse1pr::URA3 reporter, 5-FOA selection, pilot screen (AID 869;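 active means inhibition over a set limit, the all-compound mean plus 3 SD, in both replicate runs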;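 further: 0% = DMSO wells with no growth and 100% = 10 µM 1-NA-PP1 with full growth; RAM network block rescues cells from 5-FOA so hits raise OD615 growth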). The note with it: S. cerevisiae dse1pr::URA3 5-FOA growth, OD615, 2 d; at 10 µM; stronger effect = higher value; strain carries analog-sensitive mutant Cbk1 kinase.
Where [13] appears, read: H69AR cells + 2 uM doxorubicin, measured here: viability with 2 uM doxorubicin, stronger effect = lower value.
The mark [14] stands for this setting: H69AR cells, compound alone cytotoxicity.

Results filed as inconclusive are left out. Activity calls are given as the source filed them.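 How the source made its calls, unless noted: active means viability at or below 10% of carrier control in both of two separate runs; inconclusive means viability at or below 10% in only one of the two runs; inactive means the rest.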

`CCN(CC)CCOC(=O)C1(C2CCCCC2)CCCCC1`: the viability in assay [1] is 114% (inactive); in assay [2] it was 72.7% (inactive); in assay [3] it was 86.3% (inactive); in [4] (setting [13]), 83.2%; in assay [4] (setting [14]), 86.3%. Also, in [4] (H69AR cells + 2 uM doxorubicin), the differential viability (reversal) is 3.1% (inactive). In addition, the inhibition was -2.6% (inactive) in [5] and -3.33% (inactive) in [6].
Take `CCOC(=O)c1ccccc1NC1c2ccccc2C(=O)N1C1CCN(C(=O)OCC)CC1` (centres undefined): the viability was 126% (inactive) in assay [1]; 76.2% (inactive) in assay [2]; 80.5% (inactive) in [3]; 42.9% in [4] (setting [13]); 80.5% in assay [4] (setting [14]); 50.3% (inactive) in assay [10]. In assay [11], the viability was 46.2% (inactive). The differential viability (reversal) in [4] (H69AR cells + 2 uM doxorubicin) was 37.6% (inactive). Besides, the inhibition in assay [5] was -4.13% (inactive); in assay [6] it was -3.17% (inactive); in assay [12], 1.9% (inactive). Besides, the values for the growth inhibition in assay [7] and in assay [8] were 3.84% (inactive) and 4.88% (inactive), respectively. Besides, the viability increase in [9] was -7.16% (inactive).
As to `N#CC1=C(N)OC2=C(CCC/C2=C/c2ccoc2)C1c1ccoc1` (centres undefined), the viability in [1] was 87% (inactive); in assay [2], 99.1% (inactive); in [3] it was 80.8% (inactive); in assay [4] (setting [13]), 77.9%; in [4] (setting [14]), 80.8%. Further, in assay [4] (H69AR cells + 2 uM doxorubicin), the differential viability (reversal) is 2.94% (inactive). Further, the inhibition in [5] was -5.95% (inactive); in assay [6] it was 0.18% (inactive).
`O=C(CN1C(=O)c2ccccc2C1=O)Nc1ccc(S(=O)(=O)NCC2CCCO2)cc1` (centres undefined): the viability in assay [1] was 89% (inactive); in assay [2], 107% (inactive); in assay [3] it was 96.4% (inactive); in [4] (setting [13]) it was 110%; in assay [4] (setting [14]), 96.4%. For the same compound, in assay [4] (H69AR cells + 2 uM doxorubicin), the differential viability (reversal) was -14.1% (inactive). Moreover, the figures for the inhibition in assay [5] and in [6] were -7.4% (inactive) and -4.91% (inactive), respectively.
Take `CC1(C)Cc2c(C#N)c(SCCC#N)nc(N3CCOCC3)c2CS1`: the viability is 83% (inactive) in [1], 86.6% (inactive) in assay [2] and 84.2% (inactive) in assay [3]. Moreover, the values for the inhibition in assay [5] and in [6] were -3.42% (inactive) and -4.84% (inactive), respectively.
Turning to `CN1CCN(CCCN2c3ccccc3Sc3ccc(C(F)(F)F)cc32)CC1`, the viability in assay [1] is 91% (inactive); in [2], 2.21% (active); in assay [4] (setting [13]), 4.2%; in [4] (setting [14]), 1.03%. Moreover, in assay [4] (H69AR cells + 2 uM doxorubicin), the differential viability (reversal) is -3.17% (inactive). The inhibition in assay [5] is 1.43% (inactive); in assay [6], 53.8% (active).
On to `CCOC(=O)N1CCC(n2c(SCC(=O)NCc3ccco3)nc3ccsc3c2=O)CC1`, for which the viability in [1] was 81% (inactive); in assay [2] it was 88.3% (inactive); in [3], 78.5% (inactive). Moreover, the inhibition in [5] is -3.55% (inactive); in [6], 2.67% (inactive).
`COc1cc([C@@H]2c3cc4c(cc3[C@H](O)[C@H]3COC(=O)[C@H]23)OCO4)cc(OC)c1OC`: the viability in assay [1] is 101% (inactive); in [2] it was 33.9% (inactive); in assay [4] (setting [13]) it was 63.7%; in assay [4] (setting [14]) it was 31.2%. For the same compound, the differential viability (reversal) in assay [4] (H69AR cells + 2 uM doxorubicin) was -32.5% (inactive). Further, the inhibition in assay [5] is -2.99% (inactive); in assay [6], -5.67% (inactive).
For the compound `COc1ccccc1Nc1nc(N)nc(-c2cc3ccccc3o2)n1`, the viability in [1] is 91% (inactive); in assay [2], 78.4% (inactive); in [4] (setting [13]) it was 75.7%; in assay [4] (setting [14]), 49.3%. Also, the differential viability (reversal) in [4] (H69AR cells + 2 uM doxorubicin) is -26.4% (inactive). Besides, the inhibition is -2.97% (inactive) in assay [5] and -4.55% (inactive) in assay [6].
In the case of `O=C1NC2c3ccccc3C(=O)N2c2c1cnn2-c1ccccc1` (centres undefined), the viability in assay [1] was 98% (inactive); in [2], 80.3% (inactive); in [4] (setting [13]), 86%; in [4] (setting [14]) it was 50.6%. The differential viability (reversal) in [4] (H69AR cells + 2 uM doxorubicin) is -35.4% (inactive). The inhibition in assay [5] is 0.68% (inactive); in assay [6], 0.91% (inactive).
As for `COc1cc(/C=C/C(=O)CC(=O)/C=C/c2ccc(O)c(OC)c2)ccc1O`, the viability in assay [1] is 116% (inactive); in assay [2], 56.8% (inactive); in assay [4] (setting [13]) it was 2.06%; in [4] (setting [14]), 3.09%. The differential viability (reversal) in assay [4] (H69AR cells + 2 uM doxorubicin) is 1.03% (inactive). Moreover, the inhibition in assay [5] is -2.34% (inactive); in assay [6], 3.5% (inactive).
`CC[C@]1(O)CC2CN(CCc3c([nH]c4ccccc34)[C@@](C(=O)OC)(c3cc4c(cc3OC)N(C=O)[C@H]3[C@@](O)(C(=O)OC)[C@H](OC(C)=O)[C@]5(CC)C=CCN6CC[C@]43[C@@H]65)C2)C1` (some centres undefined): the viability in assay [1] is 104% (inactive); in assay [2] it was 34.6% (inactive); in assay [4] (setting [13]) it was 53.5%; in assay [4] (setting [14]), 26.5%. For the same compound, the differential viability (reversal) in [4] (H69AR cells + 2 uM doxorubicin) was -27% (inactive). The inhibition was -0.91% (inactive) in [5] and -3.67% (inactive) in [6].
Regarding `CCCCc1oc2ccccc2c1C(=O)c1cc(I)c(OCCN(CC)CC)c(I)c1`, the viability was 91% (inactive) in assay [1], 2.45% (active) in assay [2], 12.4% in assay [4] (setting [13]) and 1.29% in assay [4] (setting [14]). Further, the differential viability (reversal) in [4] (H69AR cells + 2 uM doxorubicin) is -11.1% (inactive). Besides, the inhibition in [5] and in [6] was 100% (active) throughout.
With `O=C(Nc1cccc(-c2nnc(-c3ccccc3)o2)c1)C1CCCCC1`, the viability in assay [1] was 88% (inactive); in assay [2], 82.8% (inactive); in assay [4] (setting [13]) it was 53.3%; in assay [4] (setting [14]), 54%. In addition, the differential viability (reversal) in [4] (H69AR cells + 2 uM doxorubicin) was 0.7% (inactive). Moreover, the inhibition in assay [5] is -8.49% (inactive); in assay [6] it was 3.55% (inactive).
Take `O=C(Cn1c(=O)oc2ccccc21)Nc1ccc(S(=O)(=O)N2CCCCC2)cc1`: the viability in assay [1] was 106% (inactive); in [2], 89.2% (inactive); in assay [4] (setting [13]) it was 59.9%; in assay [4] (setting [14]) it was 65.1%. In [4] (H69AR cells + 2 uM doxorubicin), the differential viability (reversal) was 5.17% (inactive). The results for the inhibition in assay [5] and in [6] were 1.92% (inactive) and -2.58% (inactive), respectively.
`CN1CCN(c2ccc(Cl)cc2NC(=O)c2cccc(S(=O)(=O)N(C)C)c2)CC1`: the viability in assay [1] was 93% (inactive); in assay [2] it was 71.6% (inactive); in assay [4] (setting [13]), 24.6%; in [4] (setting [14]) it was 67.9%. Further, the differential viability (reversal) in assay [4] (H69AR cells + 2 uM doxorubicin) is 43.3% (inactive). Further, the inhibition is -5.47% (inactive) in assay [5] and 1.27% (inactive) in [6].
As to `COc1ccccc1NC(=O)N(Cc1ccco1)Cc1cc2c(C)ccc(C)c2[nH]c1=O`, the viability in assay [1] was 70% (inactive); in [2] it was 71.1% (inactive); in [4] (setting [13]), 50.9%; in assay [4] (setting [14]) it was 22.1%. Moreover, the differential viability (reversal) in assay [4] (H69AR cells + 2 uM doxorubicin) was -28.8% (inactive). Moreover, the inhibition is -2.88% (inactive) in assay [5] and -2.55% (inactive) in assay [6].
Take `CCOC(=O)c1[nH]c2ccc(Br)cc2c1NC(=O)CCN1CCC(C(=O)OCC)CC1`: the viability is 115% (inactive) in assay [1], 77.3% (inactive) in assay [2], 33.2% in [4] (setting [13]) and 45.2% in assay [4] (setting [14]). The differential viability (reversal) in assay [4] (H69AR cells + 2 uM doxorubicin) is 12% (inactive). The results for the inhibition in assay [5] and in assay [6] were -2.53% (inactive) and 1.27% (inactive), respectively.
Take `CC(=O)O[C@H]1C(=O)[C@]2(C)[C@H]([C@H](OC(=O)c3ccccc3)[C@]3(O)C[C@H](OC(=O)[C@H](O)[C@@H](NC(=O)c4ccccc4)c4ccccc4)C(C)=C1C3(C)C)[C@]1(OC(C)=O)CO[C@@H]1C[C@@H]2O`: the viability in [1] is 67% (inactive); in [2], 38.8% (inactive); in assay [4] (setting [13]), 81.8%; in [4] (setting [14]), 12.6%. Also, in assay [4] (H69AR cells + 2 uM doxorubicin), the differential viability (reversal) is -69.2% (inactive). The inhibition is 0.52% (inactive) in assay [5] and -0.67% (inactive) in assay [6].
